Hits are enriched below; roughly 10% of the tested compounds scored in any of these assays.
BAZ2B inh – blocks human BAZ2B; Q9UIF8; AlphaScreen BAZ2B-H3K14Ac peptide displacement; Potency, µM (highest dose often 114 µM), actives largely listed as inhibitors; 360,000 compounds, 4.4% hits; AID 504333; also: nearly all actives have a fitted effect of over 60% in size
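Compounds, titrated to a top concentration of 110 uM, were incubated 30 min at room temperature with preformed BAZ2B/acetyl-K14 H3 peptide complex (50 nM each). Proximity signal was measured by AlphaScreen after 20 min with beads.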
GLS inh – blocks human kidney-isoform glutaminase activity | O94925 | GLS enzymatic activity, qHTS titration | Potency, µM (top dose mostly 45.5 µM), actives largely listed as inhibitors | 410,000 compounds, 0.21% hits | AID 624170
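Human kidney-isoform GLS in 45 mM KH2PO4 pH 8.2, 0.02% Tween-20, with compound, started with 1mM L-Glutamine (added stock). Glutamate oxidase/HRP/Amplex red coupled fluorescence read at start and after 30 min at RT.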
JMJD2A Tudor – inhibitors of human JMJD2A Tudor domain. O75164. AlphaScreen JMJD2A-Tudor / H3K4me3 peptide binding. Potency, µM (highest dose often 114 µM), actives largely listed as inhibitors. 390,000 compounds, 4.4% hits; also: nearly all actives have a fitted effect of over 50% in size
L3MBTL1 inh-1 – inhibitors of human L3MBTL1 | Potency, µM (titrated, usually from 57.1 µM), usual class: inhibitors | AID 485360 | Q9Y468 | 230,000 compounds, 0.66% hits | AlphaScreen L3MBTL1–H3K9me1 peptide binding; also: nearly all actives have a fitted effect of over 60% in size
Target sequence (Q9Y468 whole entry, looked up): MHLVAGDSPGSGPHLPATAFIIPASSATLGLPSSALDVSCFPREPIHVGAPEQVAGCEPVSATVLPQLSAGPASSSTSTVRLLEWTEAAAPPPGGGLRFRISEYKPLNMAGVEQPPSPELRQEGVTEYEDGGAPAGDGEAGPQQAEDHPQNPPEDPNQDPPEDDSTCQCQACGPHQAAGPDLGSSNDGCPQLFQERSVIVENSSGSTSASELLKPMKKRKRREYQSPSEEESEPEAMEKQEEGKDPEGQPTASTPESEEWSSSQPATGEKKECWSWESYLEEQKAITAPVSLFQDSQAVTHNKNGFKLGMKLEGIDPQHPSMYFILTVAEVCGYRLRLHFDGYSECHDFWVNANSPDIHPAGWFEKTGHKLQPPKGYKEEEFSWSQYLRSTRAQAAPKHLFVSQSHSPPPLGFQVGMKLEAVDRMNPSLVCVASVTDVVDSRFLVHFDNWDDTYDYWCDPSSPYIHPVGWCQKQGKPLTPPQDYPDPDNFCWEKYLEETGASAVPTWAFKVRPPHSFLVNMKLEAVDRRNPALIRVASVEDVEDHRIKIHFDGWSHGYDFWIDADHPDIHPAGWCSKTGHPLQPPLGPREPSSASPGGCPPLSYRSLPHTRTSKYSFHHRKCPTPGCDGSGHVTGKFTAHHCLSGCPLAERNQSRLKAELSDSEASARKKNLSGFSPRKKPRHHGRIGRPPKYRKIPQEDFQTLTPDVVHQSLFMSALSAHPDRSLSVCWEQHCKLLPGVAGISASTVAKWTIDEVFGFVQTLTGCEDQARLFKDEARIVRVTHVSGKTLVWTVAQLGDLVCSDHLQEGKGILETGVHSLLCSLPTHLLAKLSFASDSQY
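First, the protein-peptide complex forms for 30 min at room temperature (L3MBTL1 50 nM, biotinylated H3K9me1 peptide 75 nM). Next, compounds are pin-transferred and incubated 30 min. Finally, AlphaScreen beads are added and read after 30 min.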
G9a inh – inhibitors of human histone lysine methyltransferase G9a. Q96KQ7. G9a H3K9 monomethylation, AlphaScreen, 2 h. Potency, µM (series often up to 102 µM), usual class: inhibitors. 350,000 compounds, 8.8% hits; also: nearly all actives have a fitted effect of over 75% in size
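AlphaScreen detection with an anti-monomethyl H3K9 antibody quantified product after a 2 h room-temperature reaction containing 500 nM biotinylated H3K9 peptide, 20 µM SAM and 20 nM enzyme, which had been preincubated 15 min with compound.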
HP1b chromo inh – HP1-beta chromodomain-methylated histone interaction inhibition. P83916. AlphaScreen HP1-beta / biotin-H3K9me3 peptide binding. Potency, µM (doses to about 114 µM), usual class: inhibitors. 390,000 compounds, 0.56% hits; also: nearly all actives have a fitted effect of over 70% in size
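HP1-beta protein (50 nM final) preincubated 30 min at room temperature with biotinylated H3(1-18)K9me3 peptide (50 nM) in PBS pH 7.4, 0.01% Tween-20, then compound added for 30 min. AlphaScreen streptavidin donor/nickel chelate acceptor beads (10 ug/mL final), 30 min dark, luminescence read.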
L3MBTL1 inh-2 – L3MBTL1 binding inhibition validated. 500 compounds, 91% hits. shares compounds with L3MBTL1 inh-1. L3MBTL1 methyl-lysine binding inhibition, biochemical qHTS. Potency, µM, most hits filed as inhibitors; also: nearly all actives have a fitted effect of over 70% in size
L3MBTL1 ctr – counter-screen for L3MBTL1 inhibitors: AlphaScreen signal interference; shares compounds with L3MBTL1 inh-1; AlphaScreen counterscreen, signal inhibition; Potency, µM (highest dose often 57.1 µM), most hits filed as inhibitors; 500 tested, under 10 active
A number is an active result; i = inactive; ? = inconclusive; nt = no result given; [ ] = remark or other dose. Calls follow the shape of the dose curve; as a rule, active = well fitted curve in the direction sought with a large enough effect; inconclusive = small, poorly fitted or top-dose-only effect, or another doubt; inactive = no such curve, though single readings can be large; an effect the other way counts as inactive or inconclusive.

SMILES	BAZ2B inh	GLS inh	JMJD2A Tudor	L3MBTL1 inh-1	G9a inh	HP1b chromo inh	L3MBTL1 inh-2	L3MBTL1 ctr
Cc1cc(=O)c2cc3nc(-c4cccnc4)oc3c(Br)c2o1	79µM	nt	nt	32µM	40µM	nt	6	i
O=C(Nc1ccc(S(=O)(=O)Nc2ncccn2)cc1)c1ccc2ncsc2c1	40µM	?	35µM	20µM	45µM	i	?	i
COC(=O)c1ccc(N)cc1O	i	i	i	nt	i	i	nt	nt
COc1ccc(-n2c(=O)c(CCc3ccccc3)nc3cnc(OC)nc32)cc1	nt	nt	nt	nt	i[0.501 µM]	nt	nt	nt
COc1ccc(NC(=O)Nc2ccc(F)cc2)c(C)c1	i	i	i	i	i	i	nt	nt
COc1ccc(NC(=O)Cn2cnc3ccc(S(=O)(=O)N4CCC(C)CC4)cc3c2=O)cc1Cl	i	i	i	nt	i	i	nt	nt
CCOc1ccc(NC(=O)c2c(NC(=O)c3ccccc3Br)sc3c2CCC(C)C3)cc1 (configuration not stated)	i	i	i	nt	i	i	nt	nt
CCCOc1ccc(-c2nc(C#N)c(N3CCC(C(N)=O)CC3)o2)cc1	i	i	i	i	nt	i	nt	nt
Cc1ccc(-c2nc3c(c(=O)[nH]c(=O)n3Cc3ccccc3)n2C)o1	?	i	?	10µM	1.4µM	i	3.4	i
O=C(/C=C/c1ccc(O)c(O)c1)OC1C(O)CC(OC(=O)/C=C/c2ccc(O)c(O)c2)(C(=O)O)CC1O (configuration not stated)	i	?	22µM	1µM	32µM	i	0.075	i
O=C(/C=C/c1ccco1)NC(=S)Nc1cccc([N+](=O)[O-])c1	?	i	?	35µM	i	i	24	i
O=C(O)CCCN1C(=O)/C(=C\c2ccc(-c3nc4ccccc4s3)o2)SC1=S	7.9µM	?	i[11.4 µM]	3.5µM	nt	18µM	4.2	?
COc1ccc(CC(=O)NNC(=O)CSc2nnc(C)n2-c2ccccc2)cc1	i	i	i	i	?	i	nt	nt
CC(C)(C)C(=O)Cn1c(=O)n(-c2ccccc2)c(=O)c2c3c(sc21)CCC3	i	i	i	nt	i	i	nt	nt
CCCNC(=O)c1ccccc1NC(=O)c1ccccc1N(C)S(C)(=O)=O	i	i	i	i	?	i	nt	nt
COc1ccc(-c2nc3cnc(OC)nc3n(CCc3ccccc3)c2=O)cc1	nt	nt	nt	nt	i[0.501 µM]	nt	nt	nt
O=C1C2C3CCCC3=C3CCCC3C2C(=O)N1c1ccccc1Cl (configuration not stated)	nt	nt	i	nt	nt	i	nt	nt
COc1cccc(CNC(=O)CN2c3cccc4cccc(c34)S2(=O)=O)c1	50µM	i	?	32µM	?	i	27	i
Nc1nc(-c2ccccn2)nc(N)c1Cc1c(F)cccc1Cl	8.9µM	i	79µM	3.5µM	i	i	11	i
COc1cccc(CNC(=O)CCc2c(C)nc3c(c2C)c(=O)n(C)c(=O)n3C)c1	?	i	i	nt	i	i	nt	nt
CCc1nc2sc3ccccc3c(=O)c2c(=O)n1Cc1ccco1	?	i	56µM	32µM	i	i	17	i
CCOc1cccc(C(=O)N(Cc2ccc(C(C)C)cc2)C2CCS(=O)(=O)C2)c1 (configuration not stated)	i	i	i	nt	i	i	nt	nt
OC(CNCCNc1ncccc1C(F)(F)F)COc1ccc(F)cc1 (configuration not stated)	i	i	i	i	i	i	nt	nt
COc1cnc(-c2ccccn2)nc1N(C)C	4.5µM	i	22µM	4µM	i	i	6.7	i
Cc1cc(C(=O)COC(=O)c2cc(Cl)c(O)c(Cl)c2)c(C)n1C	50µM	?	50µM	28µM	i[12.7 µM]	?	4.7	?
SMILES	BAZ2B inh	GLS inh	JMJD2A Tudor	L3MBTL1 inh-1	G9a inh	HP1b chromo inh	L3MBTL1 inh-2	L3MBTL1 ctr
COc1ccc(CCCc2n[nH]c(=S)o2)c(C)c1	i	i	i	i	nt	i	nt	nt
Oc1c(N=Nc2ccc(F)cc2)ccc2ccccc12	1.4µM	i	2.5µM	7.9µM	2.5µM	3.2µM	1.1	0.75µM
CCc1cccc(C)c1NC(=O)CSc1n[nH]c(-c2ccccc2)n1	i	i	i	nt	i	i	nt	nt
COC(=O)c1ccccc1NC(=O)c1noc2c1CCC2	50µM	?	50µM	28µM	45µM	?	9.5	i
COc1ccc(-n2cccc2/C=C2\C(=N)N3N=C(c4ccco4)SC3=NC2=O)cc1	40µM	i	14µM	16µM	?	i	2.7	?
CC(=O)Oc1ccc2c(=O)c(Oc3ccccc3)coc2c1OC(C)=O	50µM	i	?	14µM	8.9µM	i	9.5	i
Cc1ccc(-c2ccc(CCC(=O)O)n2CC(=O)O)cc1	?	?	?	22µM	i[12.7 µM]	i	5.3	i
CCN1C(=O)NC(c2ccccc2)C1=O (configuration not stated)	i	i	i	i	i	i	nt	nt
CC(Nc1oc(-c2ccc(COc3ccccc3)o2)nc1C#N)c1ccccc1 (configuration not stated)	?	i	i	nt	?	i	nt	nt
O=C(Nc1nc(Nc2cc(F)cc(F)c2)nc(NC2CCCC2)n1)OCc1ccccc1	nt	nt	i	nt	nt	nt	nt	nt
CN(C)c1ccc(CNC(=O)c2ccc3nc(CCc4ccccc4)oc3c2)cc1	i	i	i	nt	i	i	nt	nt
COc1ccc(C2CC(=O)Nc3c2c(C)nn3-c2nncc(-c3ccc(C)cc3)n2)c(OC)c1OC (configuration not stated)	?	i	i	nt	i	i	nt	nt
CC(C)CCn1nnnc1C(c1ccccc1)N1CCN(C)CC1 (configuration not stated)	i	i	i	nt	i[12.7 µM]	i	nt	nt
O=C(Nc1nc2ccc(F)cc2s1)C1CCN(S(=O)(=O)c2cc([N+](=O)[O-])ccc2Cl)CC1	?	i	?	28µM	22µM	i	6.7	?
COc1cccc(CNC(=O)CCc2c(C)c3cc4c(C)coc4c(C)c3oc2=O)c1	i	i	?	nt	i	i	nt	nt
Cc1ccc(NS(=O)(=O)c2cc3c(cc2Cl)CCC(=O)N3)cc1Cl	nt	nt	i	nt	nt	nt	nt	nt
CC(=O)c1ccc(NC(=O)CSc2nnc(-c3ccco3)c(-c3ccco3)n2)cc1	45µM	i	22µM	25µM	nt	32µM	15	?
Oc1ccc(C2=Nn3c(nnc3-c3ccco3)SC2)cc1O	?	?	45µM	25µM	13µM	?	9.5	i
O=C1NC(=O)/C(=C\c2ccc(O)cc2O)S1	28µM	?	20µM	4µM	18µM	?	1.7	?
